Screens (PubChem BioAssay)
The list is not random: actives were taken first. Their share in the collection is about 4.5%.
tim10-1 inh: growth inhibitors of tim10-1 mutant yeast; S. cerevisiae tim10-1 ts strain growth, BacTiter-Glo, 24 h; inhibition, % at 20 µM; 330,000 compounds, 2.2% hits; AID 463190;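 active = inhibition of at least 40%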;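 note: mutant grown at 25 °C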
SKKanGAS inh: inhibitors of SKKanGAS S. pyogenes growth in kanamycin (SK-promoter or general growth effect) | BacTiter-Glo, 6 h | 300,000 compounds, 1.3% hits | inhibition, % at 7.5 µM;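 active = mean replicate score, as percent of positive control median, at least 50; inconclusive = mean below 50 but one replicate at or above 50; inactive = mean and every replicate below 50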;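 note: strain carries kanamycin resistance gene driven by streptokinase promoter and grows in 40 µg/ml kanamycin; loss of luminescence reflects streptokinase promoter inhibition or plain growth inhibition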
tim23-1 inh: growth inhibitors of tim23-1 mutant yeast | S. cerevisiae tim23-1 growth, BacTiter-Glo luminescence, 24 h | inhibition, % at 20 µM | 330,000 compounds, 1.3% hits | AID 463212;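 active = growth inhibition of the mutant yeast at or above 50%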;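 note: temperature-sensitive mutant grown at 25 °C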
PfHsp90 set2: reduces growth (ATP signal) of yeast expressing P. falciparum Hsp90; S. cerevisiae expressing PfHsp90, BacTiter-Glo ATP, 48 h; yeast lacking PDR1 and PDR3 efflux regulators; 310,000 compounds, 0.32% hits; inhibition, % at 9.4 µM;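 active = every replicate shows inhibition above about 80%, whatever the replicate mean, limit read from the data; inconclusive = mean inhibition reaches the set limit but some replicate falls short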
TIM10 inh: inhibits growth of TIM10 yeast strain. S. cerevisiae TIM10 strain growth, BacTiter-Glo luminescence, 24 h. inhibition, % at 10 µM. 330,000 compounds, 1.4% hits;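 active = inhibition of 40% or more at the single tested concentration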;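 note: wild-type TIM10 isogenic control strain grown at permissive 25 °C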
NLRP3 yeast inh: NALP3 inhibition in yeast | Yeast reconstituted NLRP3/ASC/caspase-1, beta-gal luminescence, 24 h | 330,000 compounds, 0.39% hits | inhibition, % at 10 µM | AID 2825;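 active = inhibition of 50% or more; inactive = inhibition below 50%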
tim10-1 conf: confirmation of tim10-1 mutant yeast growth inhibitors | shares compounds with tim10-1 inh | S. cerevisiae tim10-1 ts strain growth, BacTiter-Glo, 24 h | inhibition, % at 20 µM | 7,400 compounds, 56% hits;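 active = inhibition of yeast growth at or above a set limit in either of two repeat tests at 20 µM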;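 note: tim10-1 mutant grown at permissive 25 °C to find synthetic lethal compounds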
tim10 confirm: confirmation of TIM10 yeast growth inhibitors. shares compounds with TIM10 inh. S. cerevisiae tim10 strain growth, BacTiter-Glo luminescence, 24 h. inhibition, % at 10 µM. 4,600 compounds, 63% hits. AID 463215;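 active = inhibition of yeast growth at or above a set limit in either of two replicates at 10 µM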; note: this counterscreen used the strain with wild-type TIM10
tim23-1 confirm: confirmation of tim23-1 mutant yeast growth inhibitors. S. cerevisiae tim23-1 growth, BacTiter-Glo luminescence, 24 h. shares compounds with tim23-1 inh. 4,400 compounds, 83% hits. inhibition, % at 20 µM. AID 463218;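 active = inhibition above about 39% in either of two replicate wells at 20 µM, limit read from the data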;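 note: temperature-sensitive tim23-1 mutant grown at 25 °C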
Large screens that a line does not name were inactive (follow-up assays come after a bar, where shown).

COc1ccc(OCCN(C)Cc2c(O)ccc3ccccc23)cc1	none
COc1cc2c(cc1OC)/C(=C/c1ccc(Cl)cc1)C(=O)OC2	tim10-1 inh 41.4, tim23-1 inh 55.4 | tim10-1 conf inactive | tim23-1 confirm 47.2
CC(C)CC(=O)NC(c1ccccc1Cl)c1c(O)ccc2ccccc12 (configuration not stated)	none
CC(C)[C@H](N[C@@H](C)c1ccccc1)c1c(O)ccc2ccccc12	tim10-1 inh 45.0, tim23-1 inh 50.4 | tim10-1 conf 35.1 | tim23-1 confirm 40.0
CN(C)c1ccc(-n2cc3c(=O)n(C)c(=O)n(C)c3c2)cc1	none
COc1ccc(OC)c(S(=O)(=O)CC(=O)c2cc3ccc(OC)cc3oc2=O)c1	none
Cc1ccc(C(=O)NCCC2=CCCCC2)cc1S(=O)(=O)N1CCOCC1	none (no result: PfHsp90 set2)
CC[C@@H]1CC=C[C@H]2[C@H]1C(=O)N(Cc1ccccc1)[C@H]2c1cc(C)ccc1F	tim10-1 inh 55, SKKanGAS inh 58, tim23-1 inh 51, TIM10 inh 50 (no result: PfHsp90 set2) | tim10-1 conf 35 | tim10 confirm 38 | tim23-1 confirm 54
CC(C)[C@H](NC(=O)c1c(F)cccc1F)C(=O)OCC(=O)NC(=O)NC1CCCC1	none
Cc1cc(NCCCN2CCOCC2)n2nc(C)c(-c3ccccc3)c2n1	none
O=[N+]([O-])c1cc(-c2nc(-c3ccncc3)no2)cc([N+](=O)[O-])c1	tim10-1 inh 76, tim23-1 inh 72, TIM10 inh 69 | tim10-1 conf 67 | tim10 confirm inactive | tim23-1 confirm 81
O=C(Nc1ccc2oc(-c3cccc(F)c3)nc2c1)c1ccccc1F	none
COc1cccc(CN2c3ccc(Br)cc3C(=O)CS2(=O)=O)c1	tim10-1 inh 40.5, tim23-1 inh 56.9 (no result: SKKanGAS inh) | tim10-1 conf 38.2 | tim23-1 confirm 59.8
C=CCNC(=S)Nc1cccc([N+](=O)[O-])c1	none
COc1ccc(NC(=O)/C(Cl)=C(/Cl)S(=O)Cc2ccccc2)cn1 (configuration not stated)	tim10-1 inh 49, tim23-1 inh 86, PfHsp90 set2 119, TIM10 inh 69 | tim10-1 conf 34 | tim10 confirm 84 | tim23-1 confirm inactive
O=C(Nc1ccc(Cl)cc1C(=O)Nc1ccc(Br)cn1)c1ccco1	tim10-1 inh 45, tim23-1 inh 60, TIM10 inh 44 | tim10-1 conf 42 | tim10 confirm 48 | tim23-1 confirm 58
Cc1ccc(S(=O)(=O)NC(=NC2CCCCC2)c2ccccc2)cc1	none
COc1cccc(/C=N/NC(=O)CNC(=O)c2ccc3c(c2)OCCO3)c1O	none
COc1cccc(NC(=S)NN=C2CCCCCC2)c1	tim10-1 inh 44.9, SKKanGAS inh 51.9, TIM10 inh 41.0 | tim10-1 conf 36.5 | tim10 confirm inactive
O=C(NC1CCCCCC1)c1ccc([N+](=O)[O-])s1	tim10-1 inh 57, tim23-1 inh 63 (no result: SKKanGAS inh, PfHsp90 set2) | tim10-1 conf 50 | tim23-1 confirm 48
C=C1CCC[C@]2(C)C[C@H]3OC(=O)C(CN(Cc4ccc(OC)c(OC)c4)CC(C)O)[C@H]3CC12 (some centres not stated)	tim10-1 inh 42.8, TIM10 inh 44.3 | tim10-1 conf 39.7 | tim10 confirm 45.8
C[C@H](CO)N1C[C@H](C)[C@@H](CN(C)C)Oc2c(NC(=O)CCC(F)(F)F)cccc2C1=O	none (no result: SKKanGAS inh)
Cc1ccc(C(=O)Nc2nnc(C3CCCCC3)s2)o1	tim10-1 inh 46.1, tim23-1 inh 51.9 | tim10-1 conf 35.1 | tim23-1 confirm 44.8
Cc1cc(C)n(-c2ccnc3cc(Cl)ccc23)n1	none
O=C(Sc1cccc2cccnc12)c1ccc(F)cc1	tim10-1 inh 76, tim23-1 inh 80, TIM10 inh 55 (no result: SKKanGAS inh, PfHsp90 set2) | tim10-1 conf 67 | tim10 confirm 58 | tim23-1 confirm 71
O=C(COC(=O)c1ccc2ncsc2c1)Nc1ccccc1Br	none (no result: SKKanGAS inh)
CC1(C)Cc2c(cnn2-c2ccccc2)C(NC(=O)c2ccc[n+]([O-])c2)C1 (configuration not stated)	none
CCc1nc2sc3c(c2c(=S)[nH]1)CC(C)(C)OC3	none
Cc1oc2c(c1C(=O)c1ccccc1)C(=O)C(=O)c1ccccc1-2	tim10-1 inh 56, tim23-1 inh 68, TIM10 inh 51 (no result: PfHsp90 set2) | tim10-1 conf 50 | tim10 confirm 53 | tim23-1 confirm 67
C=CC(=O)N=c1sc2ccccc2n1-c1ccccc1	tim10-1 inh 51, tim23-1 inh 53 | tim10-1 conf inactive | tim23-1 confirm inactive
Cc1cccnc1Nc1nc(-c2ccc(O)cc2)cs1	tim10-1 inh 57, tim23-1 inh 75 | tim10-1 conf inactive | tim23-1 confirm 57
COc1ccc(CS(=O)(=O)/C(Cl)=C(/Cl)C(=O)Nc2ccc(OC)nc2)cc1	tim10-1 inh 73, tim23-1 inh 72, TIM10 inh 52 | tim10-1 conf 66 | tim10 confirm 58 | tim23-1 confirm 76
O=c1cn[nH]c2ccc(Br)cc12	none (no result: tim10-1 inh, SKKanGAS inh, tim23-1 inh, TIM10 inh, NLRP3 yeast inh)
C(=NOCc1ccccc1)c1cccnc1	none (no result: tim10-1 inh, SKKanGAS inh, tim23-1 inh, TIM10 inh, NLRP3 yeast inh)
Cc1ccc(-c2cc(C(=O)N3CCN(c4ccc(F)cc4)CC3)c3ccccc3n2)o1	tim10-1 inh 44, tim23-1 inh 51 | tim10-1 conf inactive | tim23-1 confirm 44
CC1CCN(S(=O)(=O)c2ccc(Cl)cc2)CC1	tim10-1 inh 40, tim23-1 inh 55, TIM10 inh 42 | tim10-1 conf 36 | tim10 confirm inactive | tim23-1 confirm 40
C[C@H](O)[C@@H]1C(=O)N2CCc3ccc(N4CCN(C)CC4)cc3[C@@H]2C[C@@H]1N(C)C(=O)NC1CCCCC1	none (no result: tim10-1 inh, SKKanGAS inh, tim23-1 inh, TIM10 inh, NLRP3 yeast inh)
COC(=O)[C@@H]1[C@@H](C#N)C2(c3ccccc3-c3ccccc32)N(c2ccc(Cl)cc2)N1C#N	tim10-1 inh 50, SKKanGAS inh inconclusive, tim23-1 inh 58, PfHsp90 set2 100, TIM10 inh 44 | tim10-1 conf 36 | tim10 confirm inactive | tim23-1 confirm 63
O=C(/C(=C/O)N=Nc1ccccc1)c1ccc(Cl)cc1	tim10-1 inh 65, tim23-1 inh 79, PfHsp90 set2 106, TIM10 inh 58 | tim10-1 conf 49 | tim10 confirm 56 | tim23-1 confirm 39
CCn1c(=O)c(C(=O)NCc2ccccn2)c(O)c2ccccc21	tim10-1 inh 45, tim23-1 inh 60 | tim10-1 conf inactive | tim23-1 confirm 58
